Screening data as filed in PubChem BioAssay.
This is one part of a sample in which hits are shown more often than they occur.
Tgondii IFNg = blocks Toxoplasma gondii growth in the presence of IFN-gamma. Toxoplasma gondii growth in IFN-gamma-treated host cells; active compounds read low. activity change, negative = inhibition, % (no concentration beside the values). 3.8% of 69,000 active. AID 1259416; in the data active means activity change below about -70%, passing the limit was not always enough;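 further: host cells are HeLa cells infected with Toxoplasma gondii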
* = called active by the depositor.

SMILES | Tgondii IFNg
Cc1cccnc1CN(Cc1ccccc1)S(=O)(=O)c1cnn(C(F)F)c1C | -14.3
O=S(=O)(c1cccc(F)c1)N1CC[C@H]2[C@@H]1CCN2CC1CC1 | -41.4
CCCCOc1ccccc1-c1cc2c(=O)n(Cc3nc(-c4ccc(Cl)cc4)oc3C)ccn2n1 | 80.4
Cc1nc(N(C)C)ncc1C(=O)Nc1ccc(-c2cccc(F)c2)cc1 | 6.9
COc1ccc(-c2nc(Cn3c(C)cc(C)c(-c4nc(-c5ccccc5)no4)c3=O)c(C)o2)cc1 | -86.3*
O=C(NO)c1ccccc1O | -8.6
Cc1cccc(NC(=O)c2cc(-c3cnc(N4CCOCC4)nc3)cn2CC2CC2)c1 | -79.7*
Cn1cc(C(CNC(=O)Nc2cccc(Br)c2)c2cccnc2)c2ccccc21 (centres undefined) | -58.8
CC(C)Nc1ncnc2c1cnn2-c1ccc(Cl)cc1 | -73.2*
CC(CNS(=O)(=O)NCc1ccccc1)Oc1cccnc1 (centres undefined) | 6.9
CCOC(=O)c1csc(-c2snnc2C)n1 | -15.7
O=c1c2ccccc2nnn1Cc1cccc(F)c1 | -48.7
CCO[C@H]1COC[C@@H]1NC(=O)c1cc(-c2ccc(O)cc2)n[nH]1 | 2.5
COc1ccc(NC(=O)c2nnn(Cc3nc(-c4ccc(C)cc4)oc3C)c2C)cc1 | -95.0*
CSc1nsc(NC(=O)OCc2ccc(Cl)cc2)n1 | 12.3
Cc1ccc(Cl)cc1NC(=O)Nc1ccc(-c2nc(-c3ccccc3)co2)cc1 | -39.2
COc1ccc(NC(=O)COc2nc(C)nc3ccccc23)cc1 | 17.6
CC(Cc1cccs1)Nc1ccc(-c2nccn2C)nn1 (centres undefined) | 83.0
CCOc1ccccc1NC(=O)c1nc(Nc2ccccc2)c2ccccc2n1 | -81.8*
COCCN1C(=O)CCc2cc(NS(=O)(=O)c3ccc(Cl)s3)ccc21 | 21.3
COc1cc2ncnc(Sc3ccc(Cl)cc3)c2cc1OC | 6.0
CSc1cccc(NC(=O)Cn2c(=O)cc(C(=O)N3CCc4ccccc4C3)c3ccccc32)c1 | -64.5
COC(=O)C1=C(C)NC(C)=C(C(=O)OCCN(C)Cc2ccccc2)C1c1cccc([N+](=O)[O-])c1 (centres undefined) | 16.4
Cc1cc(C)n(Cc2nc(-c3ccc(NC(=O)c4ccc5c(c4)OCO5)cc3)oc2C)n1 | -97.9*
CN1CCN(CCOc2ccc(C(=O)O)cc2)CC1 | 62.9
SMILES | Tgondii IFNg
O=C(COc1ccc(Cl)cc1)N1CCC2(CC1)Nc1ccc(Cl)cc1-n1cccc12 | 70.1
CCN(CC)c1ncnc2c1cnn2CC(=O)NC(C)c1ccccc1 (centres undefined) | 71.7
COCC(=O)N1CC[C@@H]2N(S(C)(=O)=O)CC[C@@]2(C(=O)N2CCOCC2)CC1 | 4.3
Cc1ccc(C(=O)N2C[C@@H]3COC[C@@]3(Cc3nnc(C4CC4)o3)C2)cn1 | 2.1
CCc1nnc(CN(CC)S(=O)(=O)NCc2ccccc2)o1 | -32.7
CC(C)c1ccc(NC(=O)CN2C(=O)CCc3cc(S(=O)(=O)N4CCCCC4)ccc32)cc1 | -113.3*
Clc1cccc(Cl)c1/C=C/c1ccn[nH]1 | -88.8*
CCOC(=O)c1cncc(C#CCOC(=O)Nc2ccc(OC(F)(F)F)cc2)c1 | -32.8
Cc1ccc(NC(=O)CN2CCC3(CC2)N=C(c2cccc(F)c2)C(=O)N3)cc1C | 37.7
COc1cccc(-c2nc3c(s2)CN(C(=O)Nc2ccc(C)cc2C)CC3)c1 | 153.4
Cc1oc(-c2cccc(C(F)(F)F)c2)nc1CN1CCCC(C(N)=O)C1 (centres undefined) | 3.5
OC(c1ccccc1)(c1ccccc1)C1CCN(C(=S)Nc2ccc(Cl)cc2)CC1 | 0.8
CCCc1nnc(C(=O)N2CCCOC(CN3CCCC3)C2)o1 (centres undefined) | 2.0
C[C@H]1CN([C@@H](C)CO)S(=O)(=O)c2ccc(C#CCC3CCCC3)cc2O[C@@H]1CN(C)C(=O)c1cnccn1 | -52.5
COc1ccc(-c2nc(-c3ccc(O)cc3)[nH]c2-c2ccc(OC)cc2)cc1 | 7.6
CSc1ccc(CNC(=O)c2nc(Nc3ccc(C)cc3)c3ccccc3n2)cc1 | 50.4
CSc1sc(-c2ccno2)c(-c2ccco2)c1C#N | 76.7
CC(C)CC(=O)N1CCC2(CC1)Nc1cc(F)ccc1-n1cccc12 | 61.4
O=C(CN1CCC(Cc2ccccc2)CC1)N1CCC(N2CCCC2)CC1 | -24.3
O=C(NCCS(=O)(=O)c1ccc(F)cc1)c1cc(-n2cccn2)ccc1Cl | 13.3
COCCCN1CCCC12CCN(C(=O)COC)CC2 | 219.8
Cc1cnc2cc(C3CCN(C(=O)c4ccncc4)CC3)[nH]c2n1 | -25.5
CS(=O)(=O)CC(=O)NC1CCCCC1 | 40.3
